Experimental data taken from PubChem BioAssay (Tox21).
Inconclusive results are not listed. Where a call stands in place of a potency, no number is given. Values without a mark were called inactive. Active and inactive are the calls of the source. Calls follow the shape of the dose curve; as a rule, active = well fitted curve in the direction sought with a large enough effect in the repeat runs; inconclusive = weak or mixed curves; inactive = no such curve, though single readings can be large; an effect the other way counts as inactive or inconclusive.

Experiments:
[1] = A CellTox Green Cytotoxicity Assay to monitor cytotoxicity in HEK293 cells - 40 hour (AID 1224871); also: nearly all actives have a fitted effect of over 45% in size; also: potency is read from the fitted curve at half-maximal effect
Method in brief: (§1)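 Read-out: fluorescence of a cell-impermeant cyanine dye staining DNA of dead cells, proportional to cytotoxicity. HEK293, 600 cells/well with reagent, compound (23 nL DMSO) added after 5 h; reads at 0, 8, 16, 24, 32, 40 h.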

[2] = qHTS RealTime-Glo MT Cell Viability Assay in HEK293 cells - 16 hour (AID 1224872); also: nearly all actives have a fitted effect of over 50% in size; also: potency is read from the fitted curve at half-maximal effect
Method in brief: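 Viability tracked continuously by luminescence as live cells reduce a prosubstrate for NanoLuc; HEK293 cells preincubated 5 h, compound-treated at 37 C, and read at 0, 8, 16, 24, 32 and 40 h.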

[3] = qHTS RealTime-Glo MT Cell Viability Assay in HepG2 cells - 8 hour (AID 1224873); also: nearly all actives have a fitted effect of over 55% in size
Method in brief: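 HepG2 cells mixed with RealTime-Glo MT reagents (NanoLuc plus cell-permeant prosubstrate) were seeded at 600 cells/well, incubated 5 h at 37 C/5% CO2, then pinned with compounds in DMSO; nonlytic luminescence tracked viability during 40 h treatment.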

[4] = qHTS RealTime-Glo MT Cell Viability Assay in HEK293 cells - 40 hour (AID 1224874); conditions: RealTime-Glo luminescence; max response: hits give low values; also: nearly all actives have a fitted effect of over 50% in size; also: potency is read from the fitted curve at half-maximal effect
Method in brief: (§2)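 Luminescence readout at each listed time point; HEK293, 600 cells/well, RealTime-Glo MT reagent added with cells; compounds pinned (23 nL in DMSO) after 5 h at 37 C; continuous culture at 37 C.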

[5] = A CellTox Green Cytotoxicity Assay to monitor cytotoxicity in HEK293 cells - 24 hour (AID 1224875); also: nearly all actives have a fitted effect of over 45% in size; also: potency is read from the fitted curve at half-maximal effect
Method in brief: as §1

[6] = A CellTox Green Cytotoxicity Assay to monitor cytotoxicity in HepG2 cells - 16 hour (AID 1224876); also: nearly all actives have a fitted effect of over 45% in size
Method in brief: (§3)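 HepG2, 600 cells/well premixed w/ CellTox Green; 5 h settle, 37 C/5% CO2; pintool cpd add (DMSO); 37 C, 40 h; fluorescence read at 0, 8, 16, 24, 32, 40 h.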

[7] = qHTS RealTime-Glo MT Cell Viability Assay in HepG2 cells - 32 hour (AID 1224877); also: nearly all actives have a fitted effect of over 55% in size
Method in brief: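 Viability was tracked continuously by NanoLuc luminescence from prosubstrate reduced by living HepG2 cells, at successive time points over 40 h of compound exposure. Cells with reagent were preincubated 5 h at 37 °C before compound addition.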

[8] = A CellTox Green Cytotoxicity Assay to monitor cytotoxicity in HepG2 cells - 24 hour (AID 1224878); also: nearly all actives have a fitted effect of over 45% in size; also: potency is read from the fitted curve at half-maximal effect
Method in brief: as §3

[9] = A CellTox Green Cytotoxicity Assay to monitor cytotoxicity in HepG2 cells - 40 hour (AID 1224879); also: nearly all actives have a fitted effect of over 40% in size
Method in brief: as §3

[10] = qHTS RealTime-Glo MT Cell Viability Assay in HEK293 cells - 0 hour (AID 1224880)
Method in brief: as §2

Compound | Potency [1] | Potency [2] | Potency [3] | max response [4] [%] | Potency [5] | Potency [6] | Potency [7] | Potency [8] | Potency [9] | outcome [10] | Potency [4]
CCOC(=O)N(C)C(=O)CSP(=S)(OCC)OCC | inactive | inactive | inactive | -10 | inactive | inactive | inactive | inactive | inactive | inactive | –
Cc1nnc2n1-c1sc(CCC(=O)N3CCOCC3)cc1C(c1ccccc1Cl)=NC2 | inactive | inactive | inactive | -16.7 | inactive | inactive | inactive | inactive | inactive | inactive | –
CCC(=O)C(CCN(C)C)(c1ccccc1)c1ccccc1 | inactive | inactive | inactive | -20.5 | inactive | inactive | inactive | inactive | inactive | inactive | –
N#Cc1ccncc1 | inactive | inactive | inactive | 11.4 | inactive | inactive | inactive | inactive | inactive | inactive | –
CCS(=O)(=O)C(C)(C)S(=O)(=O)CC | inactive | inactive | inactive | 3.47 | inactive | inactive | inactive | inactive | inactive | inactive | –
OCCBr | inactive | inactive | inactive | 13.1 | inactive | inactive | inactive | inactive | inactive | inactive | –
COc1cc(OC)nc(Oc2cccc(Oc3nc(OC)cc(OC)n3)c2C(=O)O)n1 | inactive | inactive | inactive | -0.579 | inactive | inactive | inactive | inactive | inactive | inactive | –
O=[N+]([O-])c1cccc(O)c1 | inactive | inactive | inactive | 4.13 | inactive | inactive | inactive | inactive | inactive | inactive | –
c1ccc(N2CCNCC2)cc1 | inactive | inactive | inactive | 16.9 | inactive | inactive | inactive | inactive | inactive | inactive | –
NC(=O)O | inactive | inactive | inactive | 3.48 | inactive | inactive | inactive | inactive | inactive | inactive | –
CCOC(=O)C1(c2ccccc2)CCN(CCc2ccc(N)cc2)CC1 | inactive | inactive | inactive | -22.8 | inactive | inactive | inactive | inactive | inactive | inactive | –
Cc1cc(C)c(C(=O)P(=O)(C(=O)c2c(C)cc(C)cc2C)c2ccccc2)c(C)c1 | inactive | inactive | inactive | -8.76 | inactive | inactive | inactive | inactive | inactive | inactive | –
COc1ncc(F)c2nc(S(=O)(=O)Nc3c(F)cccc3F)nn12 | 13.9 µM (active) | inactive | inactive | 6.8 | 12.4 µM (active) | inactive | inactive | inactive | inactive | inactive | –
Cc1nc(N)nc(N)n1 | inactive | inactive | inactive | -3.78 | inactive | inactive | inactive | inactive | inactive | inactive | –
ClCC(Cl)(Cl)Cl | inactive | inactive | inactive | -0.0203 | inactive | inactive | inactive | inactive | inactive | inactive | –
CCCCOC(=O)c1ccccc1C(=O)O | inactive | inactive | inactive | 1.78 | inactive | inactive | inactive | inactive | inactive | inactive | –
CC(=O)[C@H]1CC[C@H]2[C@@H]3CC[C@H]4C[C@H](O)CC[C@]4(C)[C@H]3C(=O)C[C@]12C | inactive | inactive | inactive | -27.6 | inactive | inactive | inactive | inactive | inactive | inactive | –
CCOP(=S)(OCC)SCSP(=S)(OCC)OCC | inactive | inactive | inactive | 7.42 | inactive | inactive | inactive | inactive | inactive | inactive | –
O=C(O)C(Br)CBr (configuration not stated) | inactive | inactive | inactive | 26 | inactive | inactive | inactive | inactive | inactive | inactive | –
O=C1OC(=O)C2C1C1(Cl)C(Cl)=C(Cl)C2(Cl)C1(Cl)Cl (configuration not stated) | inactive | inactive | inactive | -0.525 | inactive | inactive | inactive | inactive | inactive | inactive | –
CC(=O)Nc1cc([As](=O)(O)O)ccc1O | inactive | inactive | inactive | -9.14 | inactive | inactive | inactive | inactive | inactive | inactive | –
O=C(NCO)NCO | inactive | inactive | inactive | 2.7 | inactive | inactive | inactive | inactive | inactive | inactive | –
OC(Cn1cncn1)(c1ccc(F)cc1)c1ccccc1F (configuration not stated) | inactive | inactive | inactive | -0.588 | inactive | inactive | inactive | inactive | inactive | inactive | –
CC1(C)COP(Oc2ccccc2)OC1 | inactive | inactive | inactive | -1.45 | inactive | inactive | inactive | inactive | inactive | inactive | –

Compound | Potency [1] | Potency [2] | Potency [3] | max response [4] [%] | Potency [5] | Potency [6] | Potency [7] | Potency [8] | Potency [9] | outcome [10] | Potency [4]
OC(c1ccccc1)(c1ccccc1)C1CCNCC1 | inactive | inactive | inactive | -12.9 | inactive | inactive | inactive | inactive | inactive | inactive | –
COC(=O)c1c(C(F)F)nc(C(F)(F)F)c(C2=NCCS2)c1CC(C)C | inactive | inactive | inactive | -16.3 | inactive | inactive | inactive | inactive | inactive | inactive | –
CCOP(=O)(OCC)OP(=O)(OCC)OCC | inactive | inactive | inactive | 5.24 | inactive | inactive | inactive | inactive | inactive | inactive | –
Clc1cccc(N2CCNCC2)c1 | inactive | inactive | inactive | 8.54 | inactive | inactive | inactive | inactive | inactive | inactive | –
ClCCOCOCCCl | inactive | inactive | inactive | -5.52 | inactive | inactive | inactive | inactive | inactive | inactive | –
CCCSC(=O)Cl | inactive | inactive | inactive | 9.13 | inactive | inactive | inactive | inactive | inactive | inactive | –
CC(C(=O)c1ccccc1)N(C)C (configuration not stated) | inactive | inactive | inactive | 2.47 | inactive | inactive | inactive | inactive | inactive | inactive | –
CCCSP(=S)(OCC)Oc1ccc(Cl)cc1Cl (configuration not stated) | inactive | inactive | inactive | 1.03 | inactive | inactive | inactive | inactive | inactive | inactive | –
NC(=S)C(N)=S | inactive | inactive | inactive | 4.8 | inactive | inactive | inactive | inactive | inactive | inactive | –
OCCSCSCCO | inactive | inactive | inactive | 10.4 | inactive | inactive | inactive | inactive | inactive | inactive | –
ClC(Br)Br | inactive | inactive | inactive | 9.83 | inactive | inactive | inactive | inactive | inactive | inactive | –
CNC(=O)Oc1c(C(C)(C)C)cc(C)cc1C(C)(C)C | inactive | inactive | inactive | -2.73 | inactive | inactive | inactive | inactive | inactive | inactive | –
C=CC1CC=CCC1 (configuration not stated) | inactive | inactive | inactive | 3.23 | inactive | inactive | inactive | inactive | inactive | inactive | –
COC(=O)COc1ccc(Cl)cc1Cl | inactive | inactive | inactive | 0.13 | inactive | – | inactive | inactive | inactive | inactive | –
CCCCOP(=O)(O)OCCCC | inactive | inactive | inactive | 0.827 | inactive | inactive | inactive | inactive | inactive | inactive | –
COc1cccc2c1cc([N+](=O)[O-])c1c(C(=O)O)cc3c(c12)OCO3 | inactive | 12.3 µM (active) | inactive | – | inactive | inactive | – | 21.9 µM (active) | – | – | 2.19 µM (active)
O=C1CN2CCOC2(c2ccccc2Cl)c2cc(Cl)ccc2N1 (configuration not stated) | inactive | inactive | inactive | -7.26 | inactive | inactive | – | inactive | inactive | inactive | –
CC(C)CP(=S)(S)CC(C)C | inactive | inactive | inactive | 3.1 | inactive | inactive | – | inactive | inactive | inactive | –
CNC(=O)Oc1ccc(N(C)C)c(C)c1 | inactive | inactive | inactive | -14.9 | inactive | – | inactive | inactive | inactive | inactive | –
CCOP(=S)(OCC)Oc1nc(Cl)n(C(C)C)n1 | inactive | inactive | inactive | 3.99 | inactive | inactive | inactive | inactive | inactive | inactive | –
CC(CCc1ccccc1)NC(C)C(O)c1ccc(O)cc1 (configuration not stated) | inactive | inactive | inactive | -21.9 | inactive | inactive | inactive | inactive | inactive | inactive | –
CCCCP(CCCC)CCCC | inactive | inactive | inactive | -4.34 | inactive | inactive | inactive | inactive | inactive | inactive | –
CNC(=O)Oc1cccc(C(C)C)c1 | inactive | inactive | inactive | -3.66 | inactive | inactive | – | inactive | inactive | inactive | –
